According to PubChem BioAssay (NCATS):
Records with an inconclusive call do not appear. The source made the active and inactive calls. Calls follow the shape of the dose curve; as a rule, active = well fitted inhibition curve with a large enough effect; inconclusive = small, poorly fitted or top-dose-only effect; inactive = flat fitted curve, though single readings scatter.

What was measured:
Experiment in all cases: qHTS profiling for inhibitors of Plasmodium falciparum proliferation (AID 504749); also: nearly all actives have a fitted effect of over 60% in size
Conditions in all cases: P. falciparum in erythrocytes, SYBR Green DNA, 72 h; series mostly up to 28.7 µM
[1] = test system: CP203
Outline: (§1)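 Quantitative HTS: compounds pinned into medium, infected erythrocytes added (0.3% parasitemia, 2.5% hematocrit), 72 h culture at 37 C under 5% CO2. Saponin/Triton lysis with SYBR Green I, overnight RT, then fluorescence read.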

[2] = test system: CP211
Outline: as §1

[3] = test system: CP217
Outline: as §1

[4] = test system: CP237
Outline: as §1

[5] = test system: CP238
Outline: as §1

[6] = test system: CP247
Outline: as §1

[7] = test system: CP250
Outline: as §1

[8] = test system: CP252
Outline: as §1

[9] = test system: CP256
Outline: as §1

[10] = test system: CP260
Outline: as §1

[11] = test system: CP262
Outline: as §1

[12] = test system: CP265
Outline: as §1

[13] = test system: CP266
Outline: as §1

[14] = test system: CP268
Outline: as §1

[15] = test system: CP269
Outline: as §1

[16] = test system: CP286
Outline: as §1

[17] = test system: CP297
Outline: as §1

[18] = test system: CP305
Outline: as §1

[19] = test system: CP215
Outline: as §1

[20] = test system: CP291
Outline: as §1

Measured: Potency
Potency is read from the fitted curve at half-maximal effect.

CCCC(C)(COC(N)=O)COC(N)=O
not listed: [19] | [20]
inactive: all other assays above

C=CCN1C[C@H](C)N([C@H](c2ccc(C(=O)N(CC)CC)cc2)c2cccc(OC)c2)C[C@H]1C
active: [4] 12.6 µM
inactive: [1] | [2] | [19] | [5] | [13] | [14] | [15] | [20] | [18]

CNC(C)(C)Cc1ccccc1
not listed: [4]
inactive: all other assays above

COC1CC(=C(c2cccs2)c2cccs2)C[N+](C)(C)C1 (stereo not drawn)
active: [1] 12 µM | [3] 6.31 µM | [4] 11.2 µM | [5] 6.31 µM | [6] 5.01 µM | [7] 10 µM | [8] 4.47 µM | [9] 4.47 µM | [10] 5.62 µM | [12] 4.47 µM | [15] 10.7 µM | [16] 11.2 µM

NC(=O)c1cc([N+](=O)[O-])cc([N+](=O)[O-])c1
inactive: [1] | [19] | [5] | [9] | [13] | [14] | [16] | [20] | [17] | [18]

O=C(Nc1ccc(Br)cc1)c1cc(Br)cc(Br)c1O
not listed: [1] | [11]
inactive: all other assays above

O=C1Nc2ccc(Cl)cc2C(c2ccccc2Cl)=NC1O (stereo not drawn)
not listed: [11] | [19]
inactive: all other assays above

CCC1(CC)C(=O)C=CNC1=O
not listed: [6] | [13]
inactive: all other assays above
